The values that follow come from PubChem BioAssay (NCI).

SMILES strings stand for the structures. Compounds without any hit were thinned out: in the full panel of roughly 83,000, 20% have a hit.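 Values shown are percent growth following 48 h exposure of cells in 96-well plates to a single concentration of compound; below 10 was considered active.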 A number with no mark means an inactive call. Calls of active or inactive are those of the source.

In the test the test system is HOP-92 NSCLC. As to the kind of experiment: NCI-60 one-dose screen, 48 h (100 = growth as untreated, 0 = no growth, -100 = all killed). The following applies: 10 µM unless noted.
As to `O=c1c2cccc3c(Nc4ccccn4)ccc(c32)c2nc3ccccc3n12`, the growth is 54.9%.

As for `CN(C)c1ccc(/C=C\C2=[N+](C)c3ccccc3C2(C)C)cc1`, the growth was -15.6% (active).

In the case of `Cn1cc(-c2nc(-c3c[nH]c4ccccc34)cs2)c2cccnc21`, the growth is 30.4%.

With `CCOC(=O)CC(=O)c1c(C)cc(C)cc1C`, the growth was 111%.

For `CC(C)c1c(C(=O)Nc2ccccc2)c(-c2ccccc2)c(-c2ccc(F)cc2)n1CC[C@@H]1CC=CC(=O)O1`, the growth was -24.5% (active).

As to `CCN(CC)Cc1cc(Nc2c3ccc(Cl)cc3nc3c(C)cccc23)ccc1O`, the growth was -62.7% (active).

Take `O=[N+]([O-])c1cccc(C2CC(c3ccccc3)=Nc3ccccc3S2)c1` (stereo not given): the growth is 91.1%.

As for `C=C1C(=O)O[C@H]2[C@H]1CC/C(Cn1cc(Cn3ccc4ccccc43)nn1)=C\CC[C@@]1(C)O[C@@H]21`, the growth is -36.3% (active).

Take `C=C1CCC2C3(C)COC(c4ccccc4Br)OC3CCC2(C)C1C/C=C1/C(=O)OCC1OC(C)=O` (stereo not given): the growth was 1.59% (active).

In the case of `N=S(=O)(NC(=O)c1ccc(Cl)cc1Cl)c1ccc(Br)s1` (stereo not given), the growth was 86.9%.

Take `CS(=O)CCCCCN=C=S` (stereo not given): the growth was 19.5%.

`CC1CN(C(C)C)C(=S)N(c2ccccc2)C1=O` (stereo not given): the growth was 107%.

Turning to `CC/C=C\C[C@H](O)C/C=C1/C(=O)C=C[C@@H]1C/C=C\CCCC(N)=O`, the growth was 37.6%.

As for `CCOC(=O)c1ccc2c(c1)nc(/C=C/c1ccc(Cl)cc1)n2-c1cc(C(C)(C)C)[nH]n1`, the growth is 48.2%.

As to `COC1/C=C\OC2(C)Oc3c(C)c(O)c4c(O)c(c(CN(C)CCO)c(O)c4c3C2=O)NC(=O)/C(C)=C\C=C/C(C)C(O)C(C)C(O)C(C)C(OC(C)=O)C1C` (stereo not given), the growth is 115%.
